Laboratory results as given in PubChem BioAssay (NCATS).
Records with an inconclusive call do not appear. Entries that show only a call come without a potency. The source made the active and inactive calls. The call rests on the fitted dose curve; in most records, active means well fitted curve in the direction sought with a large enough effect; inconclusive means small, poorly fitted or top-dose-only effect, or another doubt; inactive means no such curve, though single readings can be large; an effect the other way counts as inactive or inconclusive.

target: Cytochrome P450 3A4 (Homo sapiens) (UniProt P08684); test: qHTS Assay for Activators of Cytochrome P450 3A4 (AID 885); conditions: recombinant CYP3A4, Luciferin-PPXE luminescence, 60 min; series mostly up to 57.1 µM; further: nearly all actives have a fitted effect of over 65% in size
Sequence (P08684 whole entry, looked up): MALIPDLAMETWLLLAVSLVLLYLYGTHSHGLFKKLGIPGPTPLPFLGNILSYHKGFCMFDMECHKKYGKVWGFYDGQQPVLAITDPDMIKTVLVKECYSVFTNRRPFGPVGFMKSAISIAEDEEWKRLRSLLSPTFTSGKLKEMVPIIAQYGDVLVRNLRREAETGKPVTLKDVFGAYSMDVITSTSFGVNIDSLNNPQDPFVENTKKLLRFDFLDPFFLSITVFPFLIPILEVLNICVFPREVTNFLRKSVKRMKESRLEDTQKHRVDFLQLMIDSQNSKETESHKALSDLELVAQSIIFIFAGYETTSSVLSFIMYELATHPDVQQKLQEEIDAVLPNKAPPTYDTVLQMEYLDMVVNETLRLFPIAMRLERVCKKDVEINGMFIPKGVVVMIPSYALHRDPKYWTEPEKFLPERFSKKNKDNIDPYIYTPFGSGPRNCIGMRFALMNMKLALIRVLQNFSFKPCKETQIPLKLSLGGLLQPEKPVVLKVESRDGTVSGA
Outline: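 20nM CYP3A4 + 25uM Luciferin-PPXE (=KM), 200mM KPO4; cpd 10 min RT; NADPH regen, 60 min RT; stop w/ detection buffer, 20 min; luminescence. Normalized to 57 uM ketoconazole.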

SMILES	outcome
COc1ccc2cc(CCC(C)=O)ccc2c1	inactive
C=CCSCC1Nc2cc(Cl)c(S(N)(=O)=O)cc2S(=O)(=O)N1 (centres undefined)	inactive
O=C(O)c1ccccc1C(=O)Nc1ccc(S(=O)(=O)Nc2nccs2)cc1	inactive

target: Cytochrome P450 2D6 (Homo sapiens) (UniProt P10635); test: qHTS Assay for Inhibitors and Substrates of Cytochrome P450 2D6 (AID 891); conditions: recombinant CYP2D6, luciferin-ME EGE luminescence; series mostly up to 11.4 µM; further: nearly all actives have a fitted effect of over 60% in size; further: potency means the concentration at half of the fitted maximal effect
Sequence (P10635 whole entry, looked up): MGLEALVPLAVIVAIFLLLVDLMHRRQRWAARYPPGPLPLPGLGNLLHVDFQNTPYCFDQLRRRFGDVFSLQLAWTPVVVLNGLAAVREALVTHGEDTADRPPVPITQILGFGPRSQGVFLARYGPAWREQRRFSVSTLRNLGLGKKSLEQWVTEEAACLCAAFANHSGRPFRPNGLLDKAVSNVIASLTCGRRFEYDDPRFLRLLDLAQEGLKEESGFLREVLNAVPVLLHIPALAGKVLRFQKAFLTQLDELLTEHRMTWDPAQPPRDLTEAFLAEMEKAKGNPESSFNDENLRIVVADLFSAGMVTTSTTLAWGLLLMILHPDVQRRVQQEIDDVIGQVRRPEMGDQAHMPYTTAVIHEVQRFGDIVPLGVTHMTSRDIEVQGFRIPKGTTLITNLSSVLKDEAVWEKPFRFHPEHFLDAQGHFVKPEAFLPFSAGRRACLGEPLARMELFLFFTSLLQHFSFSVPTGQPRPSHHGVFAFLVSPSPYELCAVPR
Outline: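 Human CYP2D6 (5 nM) with 30 uM Luciferin-ME EGE (at Km) in 100 mM KPO4, compound preincubated 10 min, then NADPH regeneration system for 60 min at room temperature. Luciferin read by luminescence; normalized to 1.43 uM quinidine.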

SMILES	Potency
CC[N+](CC)(CC(=O)Nc1c(C)cccc1C)Cc1ccccc1	7.9 nM (active)
CCN(CC)CCOC(=O)C(c1ccccc1)c1ccccc1	5010 nM (active)
NS(=O)(=O)c1ccc(C(=O)O)cc1	inactive
CC[N+](C)(CC)CCOC(=O)C1c2ccccc2Oc2ccccc21	3980 nM (active)
CC(=O)SC[C@@H](Cc1ccccc1)C(=O)NCC(=O)OCc1ccccc1	316 nM (active)

target: Cytochrome P450 2C19 (Homo sapiens) (UniProt P33261); test: qHTS Assay for Inhibitors and Substrates of Cytochrome P450 2C19 (AID 899); conditions: recombinant CYP2C19, luciferin-H EGE luminescence; series mostly up to 25.6 µM; further: nearly all actives have a fitted effect of over 60% in size; further: potency means the concentration at half of the fitted maximal effect
Sequence (P33261 whole entry, looked up): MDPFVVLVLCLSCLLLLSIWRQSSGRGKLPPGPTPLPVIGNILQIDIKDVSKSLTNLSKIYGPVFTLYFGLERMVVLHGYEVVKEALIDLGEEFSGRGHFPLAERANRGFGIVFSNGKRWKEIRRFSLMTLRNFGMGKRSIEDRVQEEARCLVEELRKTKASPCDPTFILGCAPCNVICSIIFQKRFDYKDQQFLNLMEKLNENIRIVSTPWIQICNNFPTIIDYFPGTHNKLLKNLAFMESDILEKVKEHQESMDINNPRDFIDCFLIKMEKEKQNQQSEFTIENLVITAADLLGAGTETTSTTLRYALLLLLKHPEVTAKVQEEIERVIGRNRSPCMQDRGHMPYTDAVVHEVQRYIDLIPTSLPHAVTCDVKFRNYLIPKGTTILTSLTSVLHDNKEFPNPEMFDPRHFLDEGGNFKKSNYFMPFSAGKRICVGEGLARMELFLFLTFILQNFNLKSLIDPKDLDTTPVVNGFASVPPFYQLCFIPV
Outline: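 In 50mM KPO4, the reaction held 5nM enzyme and KM-level (10uM) Luciferin-H EGE; it ran 60 min at 37C after NADPH regeneration and a 10 min compound preincubation. Luminescence values were scaled to 57uM ketoconazole as complete inhibition.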

SMILES	Potency
NS(=O)(=O)c1ccc(C(=O)O)cc1	inactive
C[C@@H]1CCC[C@H](C)N1	inactive
CCc1cccc(CC)c1NC(=O)CN(CC(=O)O)CC(=O)O	inactive
O=C1c2ccccc2S(=O)(=O)N1CCCCN1CCN(c2ncccn2)CC1	631 nM (active)
O=C(Cn1ccnc1[N+](=O)[O-])NCCO	inactive
CC(=O)SC[C@@H](Cc1ccccc1)C(=O)NCC(=O)OCc1ccccc1	126 nM (active)
